Here are results for eight compounds from PubChem BioAssay (NCI).

The structures appear in SMILES notation. About 83,000 compounds went through this panel and 20% of them were active in at least one assay; those are over-represented in the sample as a whole.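 For each line, cells grew in 96-well plates with the test compound present at a single concentration for 48 hours.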 Values without a mark were called inactive. Active and inactive are the calls of the source. How the source made its calls: active means growth percent below 10; inactive means the rest.

Among the test systems are NCI-H23 lung; NCI-H322M lung; HOP-62 NSCLC; NCI-H460 lung; HOP-92 NSCLC; NCI-H522 lung; A549/ATCC NSCLC; 786-0 renal; COLO 205 colon; DU-145 prostate; K-562 leukemia; MALME-3M melanoma; MDA-MB-231 breast; RXF 393 renal; SF-268 CNS; SF-295 CNS; SF-539 CNS; UACC-257 melanoma; M14 melanoma; HCT-15 colon.
Holding throughout (assay): NCI-60 one-dose screen, 48 h (100 = growth as untreated, 0 = no growth, -100 = all killed)
Conditions in all cases: 10 µM unless noted

Turning to `O=C(NC1C(O)OC(CO)C(O)C1O)NS(=O)(=O)c1ccc(Cl)cc1` (stereo not given), the growth was 104% with NCI-H23 lung; 99.5% with NCI-H322M lung; 92.9% in the assay with HOP-62 NSCLC; 104% in the assay with NCI-H460 lung; 101% with HOP-92 NSCLC; 100% with NCI-H522 lung. The growth is 109% in the assay with A549/ATCC NSCLC; 104% in the assay on 786-0 renal; 114% with COLO 205 colon; 108% with DU-145 prostate; 108% with K-562 leukemia; 104% in the assay with MALME-3M melanoma. In addition, the growth in the assay on MDA-MB-231 breast was 103%; with RXF 393 renal, 115%; in the assay on SF-268 CNS it was 98.7%; with SF-295 CNS it was 103%; with SF-539 CNS, 101%; in the assay with UACC-257 melanoma, 104%. The growth in the assay with M14 melanoma and in the assay on HCT-15 colon was 102% each time.

In the case of `COC(=O)[C@H](NC(=O)C1(C)CCC[C@]2(C)[C@H]3C[C@H]4C(C(C)C)=C[C@]3(CC[C@@H]12)[C@@H]1C(=O)CCC(=O)[C@@H]14)C(C)C` (stereo not given in full), the growth is 103% in the assay on NCI-H23 lung; 96.2% in the assay on NCI-H322M lung; 99.8% in the assay with HOP-62 NSCLC; 113% in the assay with NCI-H460 lung; 96.8% in the assay with HOP-92 NSCLC; 102% in the assay on NCI-H522 lung. Moreover, the growth was 94.4% in the assay with A549/ATCC NSCLC; 102% in the assay on 786-0 renal; 110% in the assay with COLO 205 colon; 106% in the assay on DU-145 prostate; 96.9% in the assay on K-562 leukemia; 104% in the assay on MALME-3M melanoma. In addition, the growth with MDA-MB-231 breast was 90.8%; with RXF 393 renal, 105%; in the assay on SF-268 CNS it was 96.5%; with SF-295 CNS, 94.8%; with SF-539 CNS, 100%; with UACC-257 melanoma, 104%. For the same compound, the growth in the assay on M14 melanoma was 102%; in the assay with HCT-15 colon it was 95.3%.

Regarding `COc1cc(/C=C2\CCC/C(=C\c3cc(CN4CCCCC4)c(O)c(OC)c3)C2=O)cc(CN2CCCCC2)c1O`, the growth was 74.6% in the assay on NCI-H23 lung; 85.9% in the assay on NCI-H322M lung; 88.1% in the assay with HOP-62 NSCLC; 72.7% in the assay with NCI-H460 lung; 47% in the assay with HOP-92 NSCLC; 87% in the assay with NCI-H522 lung. Also, the growth in the assay with A549/ATCC NSCLC was 89.7%; in the assay on 786-0 renal, 72.4%; with COLO 205 colon, 88.4%; in the assay with DU-145 prostate, 83.1%; in the assay with K-562 leukemia, 38.8%; in the assay on MALME-3M melanoma, 90.3%. Also, the growth was 69.3% in the assay on MDA-MB-231 breast; 61.7% in the assay with RXF 393 renal; 73.5% with SF-268 CNS; 96.8% with SF-295 CNS; 73% in the assay on SF-539 CNS; 95.4% in the assay on UACC-257 melanoma. In addition, the growth in the assay on M14 melanoma is 99%; in the assay on HCT-15 colon, 52.3%.

`O=C(CSc1nc2ccccc2c(=O)n1-c1ccccc1)Nc1ccc(C(=O)/C=C/c2ccc(Cl)cc2)cc1`: the growth was 93.4% in the assay on NCI-H23 lung; 101% in the assay on NCI-H322M lung; 107% with HOP-62 NSCLC; 100% in the assay with NCI-H460 lung; 97.1% in the assay on HOP-92 NSCLC; 85.3% with NCI-H522 lung. Besides, the growth in the assay with A549/ATCC NSCLC is 97%; with 786-0 renal, 102%; in the assay on COLO 205 colon it was 108%; with DU-145 prostate it was 109%; in the assay with K-562 leukemia, 90.8%; in the assay on MALME-3M melanoma it was 95.5%. The growth in the assay on MDA-MB-231 breast was 93.3%; in the assay with RXF 393 renal it was 127%; in the assay with SF-268 CNS, 115%; in the assay with SF-295 CNS, 105%; with SF-539 CNS, 113%; with UACC-257 melanoma, 89.6%. The results for the growth with M14 melanoma and in the assay with HCT-15 colon were 101% and 98.1%, respectively.

Regarding `CC(C)c1ccc(S(=O)(=O)NC(=O)NC2CCCC2)cc1`, the growth in the assay on NCI-H23 lung was 101%; in the assay on NCI-H322M lung, 98%; in the assay on HOP-62 NSCLC, 100%; with NCI-H460 lung it was 104%; in the assay with HOP-92 NSCLC it was 107%; in the assay on NCI-H522 lung, 97.2%. The growth with A549/ATCC NSCLC was 87.7%; in the assay with 786-0 renal, 103%; with COLO 205 colon it was 108%; with DU-145 prostate it was 107%; in the assay with K-562 leukemia it was 103%; with MALME-3M melanoma it was 97.1%. Further, the growth with MDA-MB-231 breast is 102%; with RXF 393 renal it was 115%; in the assay on SF-268 CNS it was 101%; in the assay on SF-295 CNS it was 97.7%; in the assay on SF-539 CNS it was 96.1%; with UACC-257 melanoma it was 95.7%. Also, the growth was -52.9% (active) in the assay on M14 melanoma and 97.3% with HCT-15 colon.

Turning to `COc1ccc(CN2CCCC(C(=O)c3ccc(C(F)(F)F)cc3)C2)c(O)c1` (stereo not given), the growth in the assay with NCI-H23 lung is 37.3%; in the assay on NCI-H322M lung, 80.6%; with HOP-62 NSCLC it was 37.5%; with NCI-H460 lung it was 7.11% (active); with HOP-92 NSCLC it was 36.5%; in the assay with NCI-H522 lung it was -36.6% (active). The growth is 32.3% with A549/ATCC NSCLC; 41.5% in the assay on 786-0 renal; -23.1% (active) in the assay with COLO 205 colon; 50.6% in the assay with DU-145 prostate; 7.39% (active) in the assay on K-562 leukemia; 12.7% in the assay on MALME-3M melanoma. In addition, the growth with MDA-MB-231 breast is 7.33% (active); in the assay on RXF 393 renal, 20.4%; with SF-268 CNS, 30.5%; with SF-295 CNS, -20.8% (active); in the assay on SF-539 CNS, 14.8%; in the assay on UACC-257 melanoma it was 40.1%. Also, the figures for the growth in the assay with M14 melanoma and in the assay with HCT-15 colon were 18.9% and 25.7%, respectively.

Take `COc1c(B(O)O)cccc1-c1nc2ccc3[nH]ncc3c2c2c1C1CCC2C1` (stereo not given): the growth in the assay with NCI-H23 lung is 85.1%; in the assay with NCI-H322M lung, 84.2%; in the assay on HOP-62 NSCLC, 65.7%; in the assay with NCI-H460 lung, 51%; in the assay on HOP-92 NSCLC it was 108%; with NCI-H522 lung, 59.5%. Moreover, the growth in the assay on A549/ATCC NSCLC is 26.6%; with 786-0 renal, 52.6%; in the assay on COLO 205 colon, 50.4%; in the assay on DU-145 prostate, 72.3%; in the assay on K-562 leukemia, 55.6%; in the assay on MALME-3M melanoma, 136%. Further, the growth in the assay on MDA-MB-231 breast was 71.2%; with RXF 393 renal, 28.5%; with SF-268 CNS, 67.4%; with SF-295 CNS, 86%; in the assay on SF-539 CNS, 28%; in the assay on UACC-257 melanoma, 101%. The growth with M14 melanoma is 84%; with HCT-15 colon it was 49.6%.

Regarding `COc1ccc2sc(N(Cc3cccnc3)C(=O)c3ccc(C#N)cc3)nc2c1`, the growth in the assay with NCI-H23 lung is 96.3%; in the assay on NCI-H322M lung, 101%; in the assay with HOP-62 NSCLC, 94.4%; in the assay on NCI-H460 lung, 101%; in the assay on HOP-92 NSCLC, 60.7%; in the assay on NCI-H522 lung it was 124%. Besides, the growth in the assay with A549/ATCC NSCLC is 81.9%; in the assay with 786-0 renal it was 69.8%; in the assay with COLO 205 colon, 84%; in the assay on DU-145 prostate, 93.5%; with K-562 leukemia it was 16.4%; in the assay on MALME-3M melanoma, 60.9%. The growth was 71.5% in the assay with MDA-MB-231 breast; 92.8% with RXF 393 renal; 87.7% in the assay with SF-268 CNS; 35.6% in the assay on SF-295 CNS; 70.5% in the assay with SF-539 CNS; -46.3% (active) in the assay with UACC-257 melanoma. Further, the growth with M14 melanoma is 25.4%; in the assay with HCT-15 colon, 66.1%.
